# Test results taken from PMC7862700, “An all-to-all approach to the identification of sequence-specific readers for epigenetic DNA modifications on cytosine”.
# What was measured:
# Assay in all cases: DAPPL (digital affinity profiling via proximity ligation, sequencing); 10 mM Tris-HCl pH 7.5, 50 mM NaCl, 1 mM DTT, 4% glycerol, room temperature, 30 min; GST-TFs on glutathione beads, 16-mer random dsDNA library, 0.1% formaldehyde crosslink after washing; high values mean tight binding
# FLI1 = molecular target: T1, FLI1 (Homo sapiens, UniProt Q01543 1-452); details: protein: recombinant; tags: N-terminal GST; dsDNA, one strand shown
# T1 sequence: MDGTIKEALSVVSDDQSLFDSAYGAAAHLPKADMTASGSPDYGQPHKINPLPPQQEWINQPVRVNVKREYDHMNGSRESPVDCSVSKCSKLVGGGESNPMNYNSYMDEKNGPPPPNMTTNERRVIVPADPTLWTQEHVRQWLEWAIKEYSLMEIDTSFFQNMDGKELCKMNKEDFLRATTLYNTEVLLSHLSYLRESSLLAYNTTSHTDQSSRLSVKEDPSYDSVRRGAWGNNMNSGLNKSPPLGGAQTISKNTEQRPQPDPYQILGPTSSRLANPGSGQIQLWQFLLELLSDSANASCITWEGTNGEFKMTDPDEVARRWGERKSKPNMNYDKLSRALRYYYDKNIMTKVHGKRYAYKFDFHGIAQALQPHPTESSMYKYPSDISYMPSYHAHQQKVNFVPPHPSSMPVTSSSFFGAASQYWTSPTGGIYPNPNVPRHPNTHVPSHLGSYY
# How it was run: (§1)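 Pools of DNA-barcoded human transcription factors, expressed in yeast as GST fusions on glutathione beads and combined with a tag-only sample, were incubated with 200 nmole of a 16-mer random double-stranded DNA library. Incubation took 30 min at room temperature in Tris/NaCl/DTT/glycerol buffer and was followed by washing, 0.1% formaldehyde crosslinking, proximity ligation (BsaI/T4 ligase, 1 h, 37 °C), PCR amplification and sequencing on an Illumina NextSeq500. Binding signal is the ratio of a hexamer's read frequency for a factor to its frequency for the tag-only sample.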
# ELK1 = molecular target: T2, ELK1 (Homo sapiens, UniProt P19419 1-428); details: protein: recombinant; tags: N-terminal GST; dsDNA, one strand shown
# T2 sequence: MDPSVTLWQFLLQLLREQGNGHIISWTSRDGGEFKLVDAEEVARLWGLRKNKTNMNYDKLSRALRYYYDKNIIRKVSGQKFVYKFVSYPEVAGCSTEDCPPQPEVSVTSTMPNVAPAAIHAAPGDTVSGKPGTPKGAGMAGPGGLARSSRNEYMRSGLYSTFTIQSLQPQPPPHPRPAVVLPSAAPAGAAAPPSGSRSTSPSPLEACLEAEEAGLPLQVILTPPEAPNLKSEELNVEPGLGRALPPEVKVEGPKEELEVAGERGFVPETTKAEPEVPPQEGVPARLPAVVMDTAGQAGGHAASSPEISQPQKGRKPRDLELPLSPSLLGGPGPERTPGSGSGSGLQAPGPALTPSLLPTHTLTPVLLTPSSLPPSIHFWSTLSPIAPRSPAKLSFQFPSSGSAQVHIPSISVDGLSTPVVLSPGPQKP
# How it was run: as §1
# GABPA = molecular target: T3, GABPA (Homo sapiens, UniProt Q06546 1-454); details: protein: recombinant; tags: N-terminal GST; dsDNA, one strand shown
# T3 sequence: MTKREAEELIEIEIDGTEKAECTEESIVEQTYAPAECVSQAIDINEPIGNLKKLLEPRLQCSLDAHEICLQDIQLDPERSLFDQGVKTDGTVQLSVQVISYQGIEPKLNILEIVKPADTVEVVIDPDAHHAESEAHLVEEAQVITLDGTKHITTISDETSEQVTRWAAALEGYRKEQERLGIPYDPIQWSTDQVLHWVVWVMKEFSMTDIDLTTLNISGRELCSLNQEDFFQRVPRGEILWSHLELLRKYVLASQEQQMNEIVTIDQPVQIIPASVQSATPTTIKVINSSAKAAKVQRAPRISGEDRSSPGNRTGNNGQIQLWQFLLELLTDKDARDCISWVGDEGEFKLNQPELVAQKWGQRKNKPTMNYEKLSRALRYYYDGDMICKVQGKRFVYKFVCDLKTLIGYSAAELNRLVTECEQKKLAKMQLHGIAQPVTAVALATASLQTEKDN
# How it was run: as §1
# ERG = molecular target: T4, ERG (Homo sapiens, UniProt P11308 1-479); details: protein: recombinant; tags: N-terminal GST; dsDNA, one strand shown
# T4 sequence: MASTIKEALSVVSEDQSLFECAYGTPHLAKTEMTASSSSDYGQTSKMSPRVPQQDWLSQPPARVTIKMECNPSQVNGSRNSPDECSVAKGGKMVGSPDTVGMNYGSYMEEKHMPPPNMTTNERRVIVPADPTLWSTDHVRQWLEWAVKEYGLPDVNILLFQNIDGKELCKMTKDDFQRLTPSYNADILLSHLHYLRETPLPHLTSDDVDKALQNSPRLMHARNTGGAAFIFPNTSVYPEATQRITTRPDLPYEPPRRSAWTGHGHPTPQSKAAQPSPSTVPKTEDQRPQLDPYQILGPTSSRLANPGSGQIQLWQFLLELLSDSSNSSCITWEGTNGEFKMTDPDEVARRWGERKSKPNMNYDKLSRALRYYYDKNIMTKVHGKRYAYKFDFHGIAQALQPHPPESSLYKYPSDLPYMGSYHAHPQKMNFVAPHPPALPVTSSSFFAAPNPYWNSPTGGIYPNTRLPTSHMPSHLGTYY
# How it was run: as §1
# ELF1 = ELF1 (Homo sapiens, UniProt P32519 1-619); details: protein: recombinant; tags: N-terminal GST; dsDNA, one strand shown
# How it was run: as §1
# EHF = molecular target: T5, EHF (Homo sapiens, UniProt Q9NZC4 1-300); details: protein: recombinant; tags: N-terminal GST; dsDNA, one strand shown
# T5 sequence: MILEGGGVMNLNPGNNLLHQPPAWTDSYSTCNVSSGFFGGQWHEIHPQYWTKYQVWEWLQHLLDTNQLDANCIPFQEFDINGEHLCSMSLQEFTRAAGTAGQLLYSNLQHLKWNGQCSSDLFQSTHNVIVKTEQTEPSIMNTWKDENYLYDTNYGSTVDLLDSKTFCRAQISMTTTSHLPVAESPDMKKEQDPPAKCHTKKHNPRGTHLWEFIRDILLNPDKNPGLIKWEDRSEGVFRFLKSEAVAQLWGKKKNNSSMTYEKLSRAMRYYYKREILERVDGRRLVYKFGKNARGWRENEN
# How it was run: as §1
# SPI1 = SPI1 (Homo sapiens, UniProt P17947 1-270); details: protein: recombinant; tags: N-terminal GST; dsDNA, one strand shown
# How it was run: as §1
# SPIB = SPIB (Homo sapiens, UniProt Q01892 1-262); details: protein: recombinant; tags: N-terminal GST; dsDNA, one strand shown
# How it was run: as §1
# ELK3 = molecular target: T6, ELK3 (Homo sapiens, UniProt P41970 1-407); details: protein: recombinant; tags: N-terminal GST; dsDNA, one strand shown
# T6 sequence: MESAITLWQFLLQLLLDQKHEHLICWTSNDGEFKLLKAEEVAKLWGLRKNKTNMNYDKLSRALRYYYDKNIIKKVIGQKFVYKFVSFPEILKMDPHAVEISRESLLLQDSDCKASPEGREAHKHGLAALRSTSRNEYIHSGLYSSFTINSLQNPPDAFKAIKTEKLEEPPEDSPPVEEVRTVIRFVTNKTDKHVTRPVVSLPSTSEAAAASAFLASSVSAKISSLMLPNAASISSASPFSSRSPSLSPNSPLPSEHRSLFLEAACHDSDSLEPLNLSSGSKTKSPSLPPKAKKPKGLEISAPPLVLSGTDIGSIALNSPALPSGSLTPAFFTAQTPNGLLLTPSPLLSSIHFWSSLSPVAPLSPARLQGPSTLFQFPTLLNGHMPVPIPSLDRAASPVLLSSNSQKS
# How it was run: as §1
# FEV = molecular target: T7, FEV (Homo sapiens, UniProt Q99581 1-238); details: protein: recombinant; tags: N-terminal GST; dsDNA, one strand shown
# T7 sequence: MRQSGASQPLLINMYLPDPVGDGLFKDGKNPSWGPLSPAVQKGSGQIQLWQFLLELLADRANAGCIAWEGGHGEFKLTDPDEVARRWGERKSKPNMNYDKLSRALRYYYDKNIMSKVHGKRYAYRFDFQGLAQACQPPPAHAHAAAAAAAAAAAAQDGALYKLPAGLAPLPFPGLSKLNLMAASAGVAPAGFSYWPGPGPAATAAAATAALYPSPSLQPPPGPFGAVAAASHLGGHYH
# How it was run: as §1
# ETV5 = ETV5 (Homo sapiens, UniProt P41161 1-510); details: protein: recombinant; tags: N-terminal GST; dsDNA, one strand shown
# How it was run: as §1
# HSF1 = HSF1 (Homo sapiens, UniProt Q00613 1-529); details: protein: recombinant; tags: N-terminal GST; chain copies: 3; dsDNA, one strand shown
# How it was run: as §1
# SPIC = molecular target: T8, SPIC (Homo sapiens, UniProt Q8N5J4 1-248); details: protein: recombinant; tags: N-terminal GST; dsDNA, one strand shown
# T8 sequence: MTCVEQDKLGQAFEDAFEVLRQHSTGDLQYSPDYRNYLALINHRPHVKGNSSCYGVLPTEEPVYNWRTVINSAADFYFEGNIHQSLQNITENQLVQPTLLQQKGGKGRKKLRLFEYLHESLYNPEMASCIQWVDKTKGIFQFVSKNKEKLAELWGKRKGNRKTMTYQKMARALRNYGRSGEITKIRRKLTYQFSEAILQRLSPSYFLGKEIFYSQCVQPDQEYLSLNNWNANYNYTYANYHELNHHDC
# How it was run: as §1
# ELF4 = ELF4 (Homo sapiens, UniProt Q99607 1-663); details: protein: recombinant; tags: N-terminal GST; dsDNA, one strand shown
# How it was run: as §1
# ELK4 = molecular target: T9, ELK4 (Homo sapiens, UniProt P28324-2 1-405); details: protein: recombinant; tags: N-terminal GST; dsDNA, one strand shown
# T9 sequence: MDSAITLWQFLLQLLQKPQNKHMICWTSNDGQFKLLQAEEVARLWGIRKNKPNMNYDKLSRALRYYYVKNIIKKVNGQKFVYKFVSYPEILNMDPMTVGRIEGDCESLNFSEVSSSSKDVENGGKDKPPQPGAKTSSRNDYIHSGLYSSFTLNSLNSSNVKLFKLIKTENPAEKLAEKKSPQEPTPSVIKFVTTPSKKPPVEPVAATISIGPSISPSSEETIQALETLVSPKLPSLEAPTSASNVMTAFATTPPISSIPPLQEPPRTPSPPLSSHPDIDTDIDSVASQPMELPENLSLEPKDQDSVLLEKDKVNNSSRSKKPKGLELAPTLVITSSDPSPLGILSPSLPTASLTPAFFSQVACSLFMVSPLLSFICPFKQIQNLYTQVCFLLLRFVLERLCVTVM
# How it was run: as §1
# ETV2 = molecular target: T10, ETV2 (Homo sapiens, UniProt O00321 1-342); details: protein: recombinant; tags: N-terminal GST; dsDNA, one strand shown
# T10 sequence: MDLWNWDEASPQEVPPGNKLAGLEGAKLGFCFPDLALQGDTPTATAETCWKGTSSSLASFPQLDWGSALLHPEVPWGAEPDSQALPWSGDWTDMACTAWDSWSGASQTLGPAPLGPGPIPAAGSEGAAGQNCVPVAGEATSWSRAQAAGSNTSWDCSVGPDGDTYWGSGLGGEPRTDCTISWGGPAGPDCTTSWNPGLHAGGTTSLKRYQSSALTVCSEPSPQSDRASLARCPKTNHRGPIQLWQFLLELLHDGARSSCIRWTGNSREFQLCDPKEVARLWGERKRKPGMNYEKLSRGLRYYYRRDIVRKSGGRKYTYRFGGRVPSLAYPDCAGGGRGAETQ
# How it was run: as §1
# ELF3 = molecular target: T11, ELF3 (Homo sapiens, UniProt P78545 1-371); details: protein: recombinant; tags: N-terminal GST; dsDNA, one strand shown
# T11 sequence: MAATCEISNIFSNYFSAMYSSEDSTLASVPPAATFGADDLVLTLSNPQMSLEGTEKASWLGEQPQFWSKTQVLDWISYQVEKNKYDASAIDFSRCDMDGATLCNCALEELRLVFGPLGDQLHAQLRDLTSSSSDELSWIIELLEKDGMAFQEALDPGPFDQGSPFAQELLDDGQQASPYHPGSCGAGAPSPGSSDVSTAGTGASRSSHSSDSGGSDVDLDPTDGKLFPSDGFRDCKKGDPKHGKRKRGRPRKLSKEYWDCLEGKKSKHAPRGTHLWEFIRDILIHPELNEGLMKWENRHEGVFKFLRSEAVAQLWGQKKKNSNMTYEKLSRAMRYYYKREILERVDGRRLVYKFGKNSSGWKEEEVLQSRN
# How it was run: as §1
# CRX = CRX (Homo sapiens, UniProt O43186 1-299); details: protein: recombinant; tags: N-terminal GST; dsDNA, one strand shown
# How it was run: as §1
# ETV1 = ETV1 (Homo sapiens, UniProt P50549 1-477); details: protein: recombinant; tags: N-terminal GST; dsDNA, one strand shown
# How it was run: as §1
# SPIB, sequence (Q01892 whole entry): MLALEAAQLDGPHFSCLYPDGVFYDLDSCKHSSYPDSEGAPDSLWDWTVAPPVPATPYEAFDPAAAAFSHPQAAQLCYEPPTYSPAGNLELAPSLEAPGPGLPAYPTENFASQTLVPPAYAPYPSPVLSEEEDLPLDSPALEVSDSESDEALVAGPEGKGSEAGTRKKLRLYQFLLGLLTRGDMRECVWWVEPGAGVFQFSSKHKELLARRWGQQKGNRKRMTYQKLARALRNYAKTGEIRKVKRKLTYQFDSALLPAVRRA
# ELF4, sequence (Q99607 whole entry): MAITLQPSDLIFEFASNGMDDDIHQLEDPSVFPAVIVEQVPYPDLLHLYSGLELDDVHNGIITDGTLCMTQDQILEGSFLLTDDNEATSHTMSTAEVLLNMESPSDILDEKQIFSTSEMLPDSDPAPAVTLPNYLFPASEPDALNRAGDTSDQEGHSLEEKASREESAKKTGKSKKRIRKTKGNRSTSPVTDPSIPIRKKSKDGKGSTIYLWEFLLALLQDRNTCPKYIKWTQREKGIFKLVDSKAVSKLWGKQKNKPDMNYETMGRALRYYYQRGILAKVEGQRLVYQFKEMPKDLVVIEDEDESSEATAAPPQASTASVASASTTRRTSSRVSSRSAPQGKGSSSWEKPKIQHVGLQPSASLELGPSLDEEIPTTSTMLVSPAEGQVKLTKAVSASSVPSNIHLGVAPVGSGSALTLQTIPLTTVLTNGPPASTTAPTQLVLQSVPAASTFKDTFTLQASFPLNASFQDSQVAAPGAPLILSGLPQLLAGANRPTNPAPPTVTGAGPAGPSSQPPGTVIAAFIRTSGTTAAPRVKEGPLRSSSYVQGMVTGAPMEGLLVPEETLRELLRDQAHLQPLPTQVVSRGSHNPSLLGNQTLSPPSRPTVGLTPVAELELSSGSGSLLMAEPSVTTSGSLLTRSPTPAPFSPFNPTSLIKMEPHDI
# HSF1, sequence (Q00613 whole entry): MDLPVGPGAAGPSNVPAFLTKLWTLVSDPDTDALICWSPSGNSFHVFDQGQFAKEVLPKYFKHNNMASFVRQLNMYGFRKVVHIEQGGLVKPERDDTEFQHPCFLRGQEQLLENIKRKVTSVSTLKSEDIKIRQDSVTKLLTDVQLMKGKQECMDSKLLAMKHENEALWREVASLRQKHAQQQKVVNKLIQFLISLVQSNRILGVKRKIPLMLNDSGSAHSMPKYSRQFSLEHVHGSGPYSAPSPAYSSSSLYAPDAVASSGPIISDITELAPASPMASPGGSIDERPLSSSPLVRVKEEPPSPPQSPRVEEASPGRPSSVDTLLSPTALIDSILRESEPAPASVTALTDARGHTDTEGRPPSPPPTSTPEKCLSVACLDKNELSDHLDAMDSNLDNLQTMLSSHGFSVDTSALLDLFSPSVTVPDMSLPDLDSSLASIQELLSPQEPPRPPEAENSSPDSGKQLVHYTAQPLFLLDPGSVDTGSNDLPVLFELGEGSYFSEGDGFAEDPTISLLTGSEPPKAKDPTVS
# ETV1, sequence (P50549 whole entry): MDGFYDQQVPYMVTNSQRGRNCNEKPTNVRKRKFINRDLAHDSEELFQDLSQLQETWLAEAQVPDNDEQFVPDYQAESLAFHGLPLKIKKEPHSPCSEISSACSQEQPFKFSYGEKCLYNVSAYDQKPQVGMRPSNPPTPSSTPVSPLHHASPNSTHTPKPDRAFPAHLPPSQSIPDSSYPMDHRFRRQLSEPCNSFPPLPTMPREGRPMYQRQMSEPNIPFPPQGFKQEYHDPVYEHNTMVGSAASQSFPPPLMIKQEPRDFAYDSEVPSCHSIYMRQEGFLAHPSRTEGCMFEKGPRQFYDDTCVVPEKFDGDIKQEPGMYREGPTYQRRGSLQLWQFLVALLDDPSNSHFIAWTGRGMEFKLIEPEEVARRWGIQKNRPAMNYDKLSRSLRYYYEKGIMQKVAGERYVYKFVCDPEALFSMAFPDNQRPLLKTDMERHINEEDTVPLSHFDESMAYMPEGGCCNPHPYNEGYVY
# CRX, sequence (O43186 whole entry): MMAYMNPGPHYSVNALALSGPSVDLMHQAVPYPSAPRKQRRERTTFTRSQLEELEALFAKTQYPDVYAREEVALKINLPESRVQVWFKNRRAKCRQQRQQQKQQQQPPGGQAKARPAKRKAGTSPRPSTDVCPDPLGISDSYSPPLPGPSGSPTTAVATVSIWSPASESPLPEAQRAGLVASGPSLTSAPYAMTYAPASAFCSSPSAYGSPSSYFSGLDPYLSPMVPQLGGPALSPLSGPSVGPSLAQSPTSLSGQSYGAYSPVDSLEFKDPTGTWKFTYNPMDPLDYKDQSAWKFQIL
# ETV5, sequence (P41161 whole entry): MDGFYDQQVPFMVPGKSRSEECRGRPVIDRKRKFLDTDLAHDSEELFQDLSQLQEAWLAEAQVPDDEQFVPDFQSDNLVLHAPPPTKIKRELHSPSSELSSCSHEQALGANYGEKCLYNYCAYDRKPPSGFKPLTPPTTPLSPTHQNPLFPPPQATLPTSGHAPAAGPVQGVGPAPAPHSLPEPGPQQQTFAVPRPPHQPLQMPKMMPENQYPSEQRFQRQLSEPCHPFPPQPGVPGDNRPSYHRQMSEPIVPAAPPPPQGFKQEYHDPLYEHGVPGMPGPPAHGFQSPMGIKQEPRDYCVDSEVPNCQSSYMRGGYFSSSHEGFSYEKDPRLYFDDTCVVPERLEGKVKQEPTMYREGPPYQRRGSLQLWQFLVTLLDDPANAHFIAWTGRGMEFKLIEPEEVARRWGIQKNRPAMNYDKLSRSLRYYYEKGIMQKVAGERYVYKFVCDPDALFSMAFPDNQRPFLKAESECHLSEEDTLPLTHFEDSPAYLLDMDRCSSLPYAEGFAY
# ELF1, sequence (P32519 whole entry): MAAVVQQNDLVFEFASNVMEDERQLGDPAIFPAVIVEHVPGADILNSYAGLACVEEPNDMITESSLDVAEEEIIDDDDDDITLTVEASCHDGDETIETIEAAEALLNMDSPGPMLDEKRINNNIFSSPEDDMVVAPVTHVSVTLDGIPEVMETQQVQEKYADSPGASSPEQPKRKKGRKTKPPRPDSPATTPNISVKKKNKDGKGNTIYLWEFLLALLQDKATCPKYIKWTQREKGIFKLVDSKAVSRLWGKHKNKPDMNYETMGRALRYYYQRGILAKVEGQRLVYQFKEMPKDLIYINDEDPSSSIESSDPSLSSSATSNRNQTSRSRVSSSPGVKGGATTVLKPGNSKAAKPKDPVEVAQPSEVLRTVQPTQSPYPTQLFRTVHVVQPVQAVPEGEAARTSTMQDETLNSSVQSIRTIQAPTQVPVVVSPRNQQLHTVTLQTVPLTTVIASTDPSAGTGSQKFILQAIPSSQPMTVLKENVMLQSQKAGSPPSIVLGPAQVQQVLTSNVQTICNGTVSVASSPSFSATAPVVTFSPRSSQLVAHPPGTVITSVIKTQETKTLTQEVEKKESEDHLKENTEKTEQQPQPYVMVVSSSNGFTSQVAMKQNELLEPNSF
sequence,measurement,setting,value
TTGACT,binding signal,FLI1,"1.19 fold enrichment (6-mer frequency, TF over GST control)"
same,binding signal,ELK1,"1.19 fold enrichment (6-mer frequency, TF over GST control)"
same,binding signal,GABPA,"1.15 fold enrichment (6-mer frequency, TF over GST control)"
same,binding signal,ERG,"1.18 fold enrichment (6-mer frequency, TF over GST control)"
same,binding signal,ELF1,"1.15 fold enrichment (6-mer frequency, TF over GST control)"
same,binding signal,EHF,"1.06 fold enrichment (6-mer frequency, TF over GST control)"
same,binding signal,SPI1,"1.19 fold enrichment (6-mer frequency, TF over GST control)"
same,binding signal,SPIB,"1.18 fold enrichment (6-mer frequency, TF over GST control)"
same,binding signal,ELK3,"1.03 fold enrichment (6-mer frequency, TF over GST control)"
same,binding signal,FEV,"1.15 fold enrichment (6-mer frequency, TF over GST control)"
same,binding signal,ETV5,"1.13 fold enrichment (6-mer frequency, TF over GST control)"
same,binding signal,HSF1,"1.12 fold enrichment (6-mer frequency, TF over GST control)"
same,binding signal,SPIC,"1.15 fold enrichment (6-mer frequency, TF over GST control)"
same,binding signal,ELF4,"1.21 fold enrichment (6-mer frequency, TF over GST control)"
same,binding signal,ELK4,"1.3 fold enrichment (6-mer frequency, TF over GST control)"
same,binding signal,ETV2,"1.27 fold enrichment (6-mer frequency, TF over GST control)"
same,binding signal,ELF3,"1.15 fold enrichment (6-mer frequency, TF over GST control)"
same,binding signal,CRX,"1.09 fold enrichment (6-mer frequency, TF over GST control)"
same,binding signal,ETV1,"1.18 fold enrichment (6-mer frequency, TF over GST control)"
